The results in this text go back to PubChem BioAssay.

Activity calls are given as the source filed them. No rule for the calls is given here.

Sequence of Pantothenate synthetase (Mycobacterium tuberculosis (strain ATCC 25618 / H37Rv)) (P9WIL5 whole entry, looked up): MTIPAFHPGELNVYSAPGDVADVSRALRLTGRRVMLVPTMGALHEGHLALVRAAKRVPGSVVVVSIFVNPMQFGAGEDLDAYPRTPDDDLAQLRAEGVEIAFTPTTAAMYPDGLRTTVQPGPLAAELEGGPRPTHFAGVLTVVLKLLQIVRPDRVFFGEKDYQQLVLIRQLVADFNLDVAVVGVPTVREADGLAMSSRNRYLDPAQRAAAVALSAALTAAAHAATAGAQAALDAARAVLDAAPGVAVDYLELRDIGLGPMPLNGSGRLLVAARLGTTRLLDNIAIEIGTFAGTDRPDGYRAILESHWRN

The assay addresses Pantothenate synthetase (Mycobacterium tuberculosis (strain ATCC 25618 / H37Rv)) (UniProt P9WIL5). As to the kind of experiment: Recombinant Mtb pantothenate synthetase (PanC) inhibitors, coupled enzyme, confirmatory (AID 375).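 Also: 0% = full reaction with vehicle and 100% = no enzyme background.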 The settings on record: coupled enzyme assay; at 10 µM, hits give high values.
Take `CCOC(=O)CN1CC23C=CC(O2)C(C(=O)Nc2ccc(OC)cc2OC)C3C1=O` (stereo not given): the inhibition was 0% (inactive). Consider `O=C(CCCOc1ccccc1)N1CCN(c2ccccn2)CC1`, for which the inhibition was 3% (inactive).

As to `c1ccc(Cn2nnnc2C(c2ccccn2)N2CCOCC2)cc1` (stereo not given), the inhibition was 0% (inactive).

For the compound `CN(c1ccccc1C(=O)NCC1CCCO1)S(C)(=O)=O` (stereo not given), the inhibition was 2% (inactive). To `COc1ccc(C2(C(=O)Nc3cc(C)on3)CCOCC2)cc1` belongs 2% (inactive).

For `O=C(c1ccccc1)c1ccc(N2CCOCC2)c(NC(=O)c2ccco2)c1`, the inhibition was 11% (inactive). In the case of `O=C(c1ccc2snnc2c1)N1CCOCC1`, the inhibition was 3% (inactive). In the case of `COc1cc(C(c2sc3nc(C)nn3c2O)N2CC(C)CC(C)C2)cc(OC)c1OC` (stereo not given), the inhibition was 0% (inactive). In the case of `Cn1c(=O)c(-c2ccccc2)nn2c3ccccc3nc12`, the inhibition is 0% (inactive). Then `CCOC(=O)c1[nH]c2ccc(C)cc2c1NC(=O)CN1CCCCC1`, with 3% (inactive). Take `CN(C)CCCN1c2ccccc2Sc2ccc(C(F)(F)F)cc21`: the inhibition is 0% (inactive). For the compound `COc1ccc(-n2nnnc2SCC(=O)c2ccc(O)c(O)c2)cc1`, the inhibition was 0% (inactive). As for `CCOC(=O)CN1CC23C=CC(O2)C(C(=O)NC2CCCC2)C3C1=O` (stereo not given), the inhibition was 3% (inactive). As for `CC(C)c1ccc(-c2nc(N3CCCCC3)[nH]c(=O)c2C#N)cc1`, the inhibition was 5% (inactive).

Take `Cc1cc(C)cc(N(CC(=O)NC2CCC(C)CC2)S(=O)(=O)c2c(C)noc2C)c1` (stereo not given): the inhibition is 0% (inactive). With `O=C(COC(=O)CCC(=O)c1cccs1)NCc1ccco1`, the inhibition is 0% (inactive). On to `C[C@]12CC[C@@H]3c4ccc(OC(=O)c5ccccc5)cc4CC[C@H]3[C@@H]1CC[C@@H]2O`, for which the inhibition was 0% (inactive).

`CCOCCCNC(=O)C1CCC(=O)N1CCc1ccccc1` (stereo not given): the inhibition was 5% (inactive). Take `COc1ccc(-c2nn3c(-c4ccncc4)nnc3s2)cc1OC`: the inhibition is 0% (inactive). With `CCOC(=O)N1CCC(NC(=O)CSCc2nc(-c3cccc(OC)c3)oc2C)CC1`, the inhibition is 0% (inactive).

Regarding `COc1ccccc1OCC(=O)N1CCNC1=O`, the inhibition is 0% (inactive). Take `Cc1cc(Nc2ccccc2F)n2ncnc2n1`: the inhibition was 0% (inactive). Then `CC(OC(=O)c1cccc(NS(C)(=O)=O)c1)C(=O)Nc1ccc(N2CCOCC2)cc1` (stereo not given), with 0% (inactive). Take `CC1(c2ccc(Cl)cc2)NC(=O)N(CC(=O)NC(=O)NCc2ccco2)C1=O` (stereo not given): the inhibition was 1% (inactive). Take `Cn1c(=O)c2c(nc(CN3CCN(Cc4ccccc4)CC3)n2Cc2cccc(Cl)c2)n(C)c1=O`: the inhibition was 0% (inactive). Turning to `C(=N\c1c(-c2ccccc2)nc2n1CCS2)/c1ccccc1`, the inhibition was 4% (inactive). On to `COCCn1nnnc1C(c1ccc(OC)cc1)N1CCN(c2ccccc2F)CC1` (stereo not given), for which the inhibition is 0% (inactive). `CCN(CC)S(=O)(=O)c1cccc(-c2nnc(SCC(N)=O)n2CCc2ccccc2)c1`: the inhibition was 0% (inactive). On to `Cc1cc(C)cc(N2C(=O)C3C4C=CC(C4)C3C2=O)c1` (stereo not given), for which the inhibition was 0% (inactive).

Consider `O=C(OCN1C(=O)c2ccccc2C1=O)C1CCCCC1`, for which the inhibition was 1% (inactive). `O=C(CN1CCN(c2nc(-c3ccc(Cl)cc3)cs2)CC1)NCc1ccco1`: the inhibition is 4% (inactive). For the compound `COc1ccc(N(CC(=O)N2CCCCC2)S(=O)(=O)c2ccccc2)c(OC)c1`, the inhibition is 0% (inactive). Consider `O=C(NCc1ccco1)c1cccn2c(=O)c3sccc3nc12`, for which the inhibition was 4% (inactive). Turning to `CCCCOc1ccc(C2C3CN(C(=O)OCC)CC=C3C(C#N)=C(N)C2(C#N)C#N)cc1OC` (stereo not given), the inhibition was 0% (inactive). For the compound `C=CCC(Nc1ccco1)c1ccccc1` (stereo not given), the inhibition was 1% (inactive). To `c1cc(C(c2nnnn2C2CCCC2)N2CCOCC2)ccn1` (stereo not given) belongs 4% (inactive). For the compound `CCCc1cc(N2CCCC2)n2nc(C)c(-c3ccccc3)c2n1`, the inhibition is 0% (inactive). Then `O=C(CN1CCC(O)(c2ccc3c(c2)OCO3)CC1)OC1CCCCC1`, with 0% (inactive); and `c1ccc(N2CCN(Cc3cn4cccnc4n3)CC2)cc1`, with 3% (inactive); and `CN1CCN2c3ccccc3Cc3ccccc3C2C1` (stereo not given), with 0% (inactive).

A word on the inhibition: it is the percentage by which the read-out fell short of the control.
